Screening data deposited in PubChem by National Center for Advancing Translational Sciences (NCATS).
BAZ2B block – BAZ2B (human) inhibition; AlphaScreen BAZ2B-H3K14Ac peptide displacement; 360,000 compounds, 4.4% hits; AID 504333; Potency, µM (doses to about 114 µM), inactives show at the highest dose activity change, negative = inhibition, hits mostly inhibitors; note: % is set by controls: 0 for no effect and ±100 for the full control effect; nearly all actives have a fitted effect of over 60% in size
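BAZ2B 50 nM plus b-H3(5-23)K14Ac 50 nM, PBS pH 7.4/0.01% Tween-20, 30 min RT; compound added (max 110 uM), 30 min RT; streptavidin donor/Ni-chelate acceptor beads 10 ug/mL final, 20 min dark; AlphaScreen read.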
L3MBTL1 block – L3MBTL1 (human) inhibition; 230,000 compounds, 0.66% hits; AID 485360; AlphaScreen L3MBTL1–H3K9me1 peptide binding; Potency, µM (doses to about 57.1 µM), without a hit: top-dose activity, negative = inhibition, actives largely listed as inhibitors; note: % is set by controls: 0 for no effect and ±100 for the full control effect; nearly all actives have a fitted effect of over 60% in size
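L3MBTL1 50 nM + b-AHA-H3(1-15)K9me1 75 nM, 30 min RT; compound added, 30 min RT; streptavidin donor/Ni-chelate acceptor beads 10 ug/mL each final, 30 min RT dark; AlphaScreen read.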
Sfp PPTase inh – Sfp phosphopantetheinyl transferase inhibition; Potency, µM, for the others: largest response in the series, negative = inhibition, actives largely listed as inhibitors; 310,000 compounds, 3.5% hits; Biochemical Sfp PPTase activity, qHTS; Q9F4F7;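 note: the enzyme is Sfp with the accession as filed and its product quenches rhodamine fluorescence; 0% = enzyme reaction without inhibitor and -100% = no enzyme wells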
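After 15 min at room temperature with compound, 15 nM Sfp received 5 uM rhodamine-CoA plus 12.5 uM BHQ-2-ybbR (50 mM Hepes pH 7.6, 10 mM MgCl2). Rate came from the fluorescence difference over 30 min, ex 525/em 598 nm.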
JMJD2A Tudor inh – inhibitors of human JMJD2A Tudor domain | O75164 | AlphaScreen JMJD2A-Tudor / H3K4me3 peptide binding | Potency, µM (series often up to 114 µM), inactives show at the highest dose activity change, negative = inhibition, actives largely listed as inhibitors | 390,000 compounds, 4.4% hits | AID 504339; note: % is set by controls: 0 for no effect and ±100 for the full control effect; nearly all actives have a fitted effect of over 50% in size
Target sequence (O75164 whole entry, looked up, the tested form may be a part): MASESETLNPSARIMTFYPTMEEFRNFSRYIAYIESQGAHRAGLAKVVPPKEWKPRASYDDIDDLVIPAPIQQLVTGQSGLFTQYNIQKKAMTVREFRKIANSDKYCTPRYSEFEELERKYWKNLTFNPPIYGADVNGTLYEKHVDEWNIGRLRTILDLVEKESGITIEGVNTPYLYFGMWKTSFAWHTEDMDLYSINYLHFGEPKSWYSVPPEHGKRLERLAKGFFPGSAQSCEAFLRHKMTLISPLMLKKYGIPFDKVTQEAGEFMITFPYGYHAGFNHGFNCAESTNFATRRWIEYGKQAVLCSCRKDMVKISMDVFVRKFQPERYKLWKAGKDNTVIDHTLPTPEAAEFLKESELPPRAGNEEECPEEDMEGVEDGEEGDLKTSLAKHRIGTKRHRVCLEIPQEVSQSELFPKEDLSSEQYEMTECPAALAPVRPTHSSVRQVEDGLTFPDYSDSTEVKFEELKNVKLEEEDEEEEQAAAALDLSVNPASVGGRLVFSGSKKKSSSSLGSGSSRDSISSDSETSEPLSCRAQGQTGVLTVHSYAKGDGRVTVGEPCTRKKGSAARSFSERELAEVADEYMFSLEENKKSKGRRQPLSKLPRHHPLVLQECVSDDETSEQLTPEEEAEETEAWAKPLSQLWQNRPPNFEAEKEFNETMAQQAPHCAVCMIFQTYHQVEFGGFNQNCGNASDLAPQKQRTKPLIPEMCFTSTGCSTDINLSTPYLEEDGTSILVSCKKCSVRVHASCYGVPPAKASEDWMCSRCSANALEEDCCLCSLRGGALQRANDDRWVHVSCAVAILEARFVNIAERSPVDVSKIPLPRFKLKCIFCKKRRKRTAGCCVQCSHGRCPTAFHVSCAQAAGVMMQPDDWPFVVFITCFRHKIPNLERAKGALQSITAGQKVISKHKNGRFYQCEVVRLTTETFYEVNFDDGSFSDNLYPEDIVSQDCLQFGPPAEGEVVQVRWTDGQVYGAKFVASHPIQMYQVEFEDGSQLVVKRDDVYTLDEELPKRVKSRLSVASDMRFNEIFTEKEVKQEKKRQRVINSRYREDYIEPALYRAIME
G9a block – inhibitors of human histone lysine methyltransferase G9a; G9a H3K9 monomethylation, AlphaScreen, 2 h; AID 504332; Potency, µM (titrated, usually from 102 µM), without a hit: at the highest dose activity, negative = inhibition, hits mostly inhibitors; Q96KQ7; 350,000 compounds, 8.8% hits; note: % is set by controls: 0 for no effect and ±100 for the full control effect; nearly all actives have a fitted effect of over 75% in size
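Quantitative HTS format: methyltransferase activity on a biotin-tagged H3K9 peptide is measured by AlphaScreen, using a rabbit anti-monomethyl-H3K9 antibody with streptavidin donor and anti-IgG acceptor beads. Final levels are 20 nM enzyme, 500 nM peptide, 20 uM SAM; 2 h RT.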
HP1b chromo inh – inhibitors of HP1-beta chromodomain binding to methylated histone tails; 390,000 compounds, 0.56% hits; Potency, µM (doses to about 114 µM), for inactives: at the top dose activity change, negative = inhibition, usual class: inhibitors; AlphaScreen HP1-beta / biotin-H3K9me3 peptide binding; P83916; note: nearly all actives have a fitted effect of over 70% in size
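AlphaScreen: HP1-beta (50 nM) preformed 30 min with biotin-H3(1-18)K9me3 peptide (50 nM) in PBS pH 7.4, 0.01% Tween-20. Compound added for 30 min at RT, then streptavidin donor/nickel chelate acceptor beads (10 ug/mL) for 30 min.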
* marks the source's active call; other numbers are inactive results; ? = inconclusive; · = not tested or not shown; ! = a repeat was not active; [ ] = another dose, or the depositor's remark. Compounds with a hit are over-represented: about 12% of the library has one in this group of screens. Calls come from the whole dose curve; as a rule, active = well fitted curve in the direction sought with a large enough effect; inconclusive = small, poorly fitted or top-dose-only effect, or another doubt; inactive = no such curve, though single readings can be large; an effect the other way counts as inactive or inconclusive. Potency is the fitted concentration of half-maximal effect.

SMILES	BAZ2B block	L3MBTL1 block	Sfp PPTase inh	JMJD2A Tudor inh	G9a block	HP1b chromo inh
CC(=O)Nc1ccc(NC(=O)Cn2cc3c(n2)CCCCC3)cc1	-35%	·	·	-17%	16µM*	38%
CCc1ccc(S(=O)(=O)/N=C2\C=CC(=O)c3ccccc32)cc1	35µM*	·	-28%	·	14µM*	·
CCCCCC(=O)Nc1cc(S(=O)(=O)N2CCOCC2)ccc1N1CCCC1	-10%	·	16%	1%	28µM*	22%
CN(C)S(=O)(=O)c1cc(NC(=O)CNCCN2CCOCC2)ccc1Cl	50µM*	-4%	?	28µM*	10µM*	26%
CCc1ccc(S(=O)(=O)c2c[nH]c3cc(OC)c(OC)cc3c2=O)cc1	1%	·	·	-4%	3%[59 µM]	37%
CCOc1cc(C(=S)N2CCOCC2)ccc1OS(=O)(=O)c1ccccc1	-9%	-10%	-11%	-19%	-6%[59 µM]	28%
O=C(NCc1ccc(Cl)cc1)c1ncn[nH]1	79µM*	-3%	-7%	-8%	-5%	30%
COc1ccc(OC)c(NC(=O)CCN2CCN(Cc3ccccc3)CC2)c1	-9%	5%	4%	-31%	50µM*	14%
CCS(=O)(=O)N1CCC(n2c(C(F)(F)F)nc3cccnc32)CC1	-2%	·	·	8%	7%[59 µM]	26%
CNC(=S)N(CCc1c(C)[nH]c2ccccc12)Cc1ccco1	?	-13%	13%	?	50µM*	?
CCOc1ccc(OCC)c(NC(=O)c2nnn(CC(=O)Nc3ccc(C)cc3C)c2N)c1	·	·	·	-4%	-1%[59 µM]	2%
CCOC(=O)c1csc(N/N=C2\CCc3ccccc32)n1	45µM*	·	-15%	?	28µM*	2%
CCOC(=O)c1ccc(N2C(=O)CC(SCC(=O)Nc3ccc(S(N)(=O)=O)cc3)C2=O)cc1 (stereo not given)	-4%	·	-18%	-16%	32µM*	33%
COc1ccc(O)c(C(=O)c2cc(SCC(=O)O)c3nc4sc5c(c4c(=O)n3c2)CCCC5)c1	22µM*	·	?	25µM*	-33%[12.7 µM]	25µM*
Cc1cc2cc(CNC(=O)c3ccc(S(=O)(=O)N4CCCC4)cc3)ccc2n1C	5%	-8%	-6%	-12%	?	32%
Cc1c(C(N)=O)nnn1-c1ccc(Br)cc1	0%	·	·	-2%	-30%[59 µM]	51%
COc1ccc(/C=C\C(=O)Nc2ccccc2C(=O)O)cc1OC	·	·	26%	·	·	·
CC(C)OC(=O)c1c2c(n3ccccc13)C(=O)c1ccccc1C2=O	32µM*	-7%	?	?	?	?
Cc1[nH]c2ccccc2c1C(=O)COC(=O)C1CC(=O)N(Cc2ccco2)C1 (stereo not given)	-38%	-7%	-9%	-27%	?	5%
O=C(CN1C(=O)c2ccccc2C1=O)OCC(=O)c1ccc(F)cc1	5%	5%	·	-21%	50µM*	10%
O=C(Nc1ccc(Cl)c(Cl)c1)N(Cc1c[nH]c2ccccc12)C1CCCCC1	·	·	·	-30%	4%[59 µM]	0%
CCOc1cc(CNC(=O)c2ccc3c(c2)N(C)C(=O)C2CCCCN32)cc(OCC)c1OCC (stereo not given)	-22%	·	·	-28%	-14%[59 µM]	16%[57 µM]
Cc1cccc(Cn2c(SCc3ccc(C(=O)NCc4cccs4)cc3)nc3cccnc32)c1	-4%	·	·	-15%	?	29%
Cc1ccc2c(C)c(C(=O)Nc3ccc(S(=O)(=O)Nc4onc(C)c4C)cc3)oc2c1	?	·	13%	-32%	71µM*	-12%
Cc1ccccc1C(=O)N1CCc2c([nH]c3ccccc23)C1C(F)(F)F (stereo not given)	?	-19%	5%	-35%	?	?
SMILES	BAZ2B block	L3MBTL1 block	Sfp PPTase inh	JMJD2A Tudor inh	G9a block	HP1b chromo inh
COc1ccc(CNS(=O)(=O)NCc2ccc(OC)c(OC)c2)cc1OC	0%	26%	10%	3%	0%	16%
Cc1ccc(NC(=O)c2ccc(CN3CC(=O)N4CCCCC4C3=O)cc2)cc1C (stereo not given)	-25%	·	·	-10%	-18%[59 µM]	17%
CC(C)CN(CC(C)C)S(=O)(=O)c1ccc(C(=O)Nc2sc3c(c2C(N)=O)CCN(C(C)C)C3)cc1	1%	·	·	-19%	1%[59 µM]	40%
FC(F)(F)c1ccnc(NCc2ccc(Cl)cc2)n1	61%	·	11%	63%	83%	113%
N=C(N)SCc1ncccc1O	?	-11%	-23%	?	18µM*	-2%
CCOC(=O)c1ccccc1NC(=O)CSc1nc(=O)[nH]c2c1CCC2	-2%	·	·	-8%	3%[59 µM]	-6%
N[C@@H](CS(=O)O)C(=O)O	·	·	56µM*	·	21µM*!	·
COc1ccc(N2CCN(Cc3cc4c(cc3Br)OCCO4)CC2)cc1	13µM*	·	-7%	22µM*	28µM*	?
O=C(Nc1ccc(F)cc1)c1cc(-c2ccccn2)nc2c(Cl)cccc12	-1%	·	-1%	9%	·	25%
CCOC(=O)c1ccc(NC(=O)CC2C(=O)N(c3ccc(F)cc3)C(=O)N2Cc2ccc3c(c2)OCO3)cc1 (stereo not given)	-5%	·	·	-21%	?	42%
Cc1cccc2cc(C3CC(c4cccs4)=NN3C(=O)CCC(=O)O)c(Cl)nc12 (stereo not given)	?	10%	1%	32µM*	6%[59 µM]	0%
O=C(CN1CCCCC1)NN(Cc1ccccc1)c1ccccc1	50µM*	-3%	-10%	-2%[11.4 µM]	16µM*	?
CC(C)c1cc[n+](-c2nc([O-])sc2C=O)cc1	79µM*	-1%	40µM*	35µM*	?	20%
COc1ccccc1NC(=O)CSc1oc(-c2ccccc2)nc1S(=O)(=O)c1ccc(C)cc1	-4%	·	·	1%	-25%[59 µM]	26%
CCOC(=O)N/N=C1/C[C@@H](O)[C@@H](O)[C@@H]2[C@@H]3C(=O)N(c4cccc(Oc5ccccc5)c4)C(=O)[C@H]3CC[C@@H]12	·	·	5%	·	·	·
Cc1ccc(NC(=O)Cn2c(=O)n(Cc3nc(C)no3)c(=O)c3cc4c(cc32)OCO4)c(C)c1	-16%	·	·	2%	5%[59 µM]	40%
O=C(NCc1ccc(F)cc1)C1CCN(C(=O)c2ccc(-n3ccc4ccccc43)s2)CC1	2%	·	·	5%	-2%[59 µM]	40%
Cc1ccc(-c2cc(C(=O)N3CCN(c4ccccc4O)CC3)c3ccccc3n2)cc1	-36%	-7%	·	?	40µM*	-7%
O=S(=O)(c1ccccc1)c1nc(-c2ccc(F)cc2)oc1NCc1ccccc1	-15%	·	·	-12%	-2%[59 µM]	24%
Cc1occc1-c1nnc(SCCCC(=O)c2ccc(F)cc2)n1C	?	-4%	50µM*	-29%	50µM*	7%
O=C(/C=C/c1ccc2c(c1)OCO2)c1ccc(O)cc1O	·	·	·	?	·	-7%[57 µM]
Clc1ccc(C(c2nnnn2C2CCCC2)N2CCN(Cc3ccncc3)CC2)cc1 (stereo not given)	?	0%	17%	16%[11.4 µM]	3%[59 µM]	44%
